Results reported in PubChem BioAssay.
Inconclusive results are not listed. For some assays here: Measured potencies and affinities stand elsewhere. The source made the active and inactive calls.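 Rule for the calls, unless noted: active = compound that reduces growth-factor-driven endothelial tube area in a mixed cell culture, no cutoff stated; inactive = the rest.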

Legend:
[1] = stimulators of insulin release from INS-1E, primary screen, cell-based, 5 mM glucose, NPC library (AID 1117329;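 active = compound raises insulin release from rat beta cells at 5 mM glucose, no numeric limit stated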); conditions: rat INS-1E insulin secretion, at 10 µM, stronger effect = higher value
[2] = growth inhibition of GSK3B-pretreated HCT116 cells – cell-based, CellTiter-Glo, 0.2 to 20 µM (AID 1117336;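 active = compounds lowering colon cancer cell viability after pretreatment blocking the GSK3B kinase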); conditions: HCT116 viability after GSK3B inhibitor, at 20 µM, stronger effect = higher value
[3] = inhibition of endothelial tube formation, primary screen, imaging, VEGF stimulated, CD31 staining, tube area, NPC library (AID 1117340); conditions: VEGF-stimulated ADSC/ECFC co-culture, at 10 µM, stronger effect = higher value
[4] = GLP1 release stimulators, primary, NCI-H716, NPC library (AID 1117341;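 active = compound raises GLP1 secretion from the human gut endocrine cells, with no numeric limit stated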); conditions: NCI-H716 cells, at 10 µM, stronger effect = higher value
[5] = HCT116 colon cancer cell growth inhibition, primary screen, CellTiter-Glo luminescence, NPC library (AID 1117342;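 active = compounds that lower survival of HCT116 colon cancer cells in the luminescence readout, no numeric limit stated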); conditions: at 20 µM (top of the series)
[6] = reduced SW480 viability measured with CellTiter-Glo, NPC library, primary (AID 1117343;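 active = compounds that lower viability of the colon cancer cells in the luminescence readout, with no numeric limit stated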); conditions: CellTiter-Glo luminescence; at 20 µM (top of the series)
[7] = NPC library primary testing for decreased DLD-1 cell viability via CellTiter-Glo (AID 1117346;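 active = compounds that lower survival of DLD-1 colon cancer cells in the luminescence readout, no cutoff given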); conditions: DLD-1 viability, CellTiter-Glo luminescence; at 20 µM (top of the series)
[8] = biological target: 6-phosphogluconate dehydrogenase, decarboxylating (Homo sapiens) (UniProt P52209); experiment: inhibition of human phosphogluconate dehydrogenase – biochemical, recombinant enzyme, NADPH absorbance, primary screen (AID 1159550;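 active = at least 20% inhibition of 6-phosphogluconate dehydrogenase activity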); conditions: recombinant 6PGD, NADPH absorbance 341 nm; at 10 µM; stronger effect = higher value
Chain of 6-phosphogluconate dehydrogenase, decarboxylating (Homo sapiens) (P52209 whole entry, looked up): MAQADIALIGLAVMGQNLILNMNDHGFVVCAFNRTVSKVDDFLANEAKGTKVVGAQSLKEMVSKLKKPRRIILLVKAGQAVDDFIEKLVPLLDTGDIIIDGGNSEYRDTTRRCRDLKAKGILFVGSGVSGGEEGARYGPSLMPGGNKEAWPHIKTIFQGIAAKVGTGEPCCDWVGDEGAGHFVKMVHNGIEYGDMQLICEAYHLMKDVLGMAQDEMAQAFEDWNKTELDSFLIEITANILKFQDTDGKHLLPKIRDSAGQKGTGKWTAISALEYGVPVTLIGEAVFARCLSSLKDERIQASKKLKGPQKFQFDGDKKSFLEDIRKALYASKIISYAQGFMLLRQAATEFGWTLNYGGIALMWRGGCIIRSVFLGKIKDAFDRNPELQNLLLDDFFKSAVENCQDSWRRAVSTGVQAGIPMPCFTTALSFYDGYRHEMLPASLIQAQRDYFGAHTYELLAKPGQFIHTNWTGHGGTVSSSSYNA

[9] = EMT-state selective cytotoxicity in co-culture – imaging, PC-3E GFP, TEM4-18 mCherry, primary screen (AID 1345086;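 active = compounds killing one labelled cell type while sparing the other, by normalised counts and ratio limits, not self-fluorescent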;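 for all read-outs here: cells exposed to compound for 72 h before imaging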;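 for red/green cell ratio (normalised): normalised mesenchymal count divided by normalised epithelial count so high means epithelial killing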); conditions: PC-3E GFP / TEM4-18 mCherry co-culture, imaging cell counts, at 1 µM; for red/green cell ratio (normalised): actives lie on both sides, counts scaled to control wells, 1 = unselective
[10] = viability loss in pontine glioma line – cell-based, SU-DIPG-XIII, MIPE4.0, CellTiter-Glo, qHTS, dose response (AID 1347061; cut-off not given, nearly all actives have AC50 up to about 37 µM;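 note: cells exposed to compound for 48 hours before readout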); conditions: CellTiter-Glo ATP luminescence
[11] = viability loss in pontine glioma line – cell-based, JHH-DIPG-1, MIPE4.0, CellTiter-Glo, qHTS, dose response (AID 1347062; cut-off not given, nearly all actives have AC50 up to about 27 µM;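 for AC50: cells exposed to compound for two days before readout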); conditions: JHH-DIPG-1 viability, CellTiter-Glo ATP luminescence
[12] = viability loss in pontine glioma line – cell-based, SU-DIPG-XIII, MIPE5.0, CellTiter-Glo, qHTS, dose response (AID 1347064; cut-off not given, nearly all actives have AC50 up to about 23 µM;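 for AC50: cells exposed to compound for 48 hours before the viability read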); conditions: CellTiter-Glo ATP luminescence
[13] = viability loss in pontine glioma line – cell-based, SU-DIPG-XVII, MIPE5.0, CellTiter-Glo, qHTS, dose response (AID 1347060; cut-off not given, nearly all actives have AC50 up to about 26 µM;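 for AC50: cells exposed to compound for 48 hours before viability readout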); conditions: CellTiter-Glo ATP luminescence
[14] = viability loss in pontine glioma line – cell-based, SU-DIPG-IV, MIPE4.0, CellTiter-Glo, qHTS, dose response (AID 1347063; cut-off not given, nearly all actives have AC50 up to about 30 µM;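 note: compound exposure lasted 48 hours before the viability readout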); conditions: CellTiter-Glo ATP luminescence
[15] = biological target: Plasmodium falciparum protein kinase 6 (PK6, PF3D7_1337100) (UniProt Q8IDW1); experiment: PfPK6 kinase inhibitors, biochemical, TCAMS library (AID 1159586; call rule not given here); conditions: recombinant PfPK6, Kinase-Glo ATP depletion luminescence
Chain of Plasmodium falciparum protein kinase 6 (PK6, PF3D7_1337100) (Q8IDW1 1-305): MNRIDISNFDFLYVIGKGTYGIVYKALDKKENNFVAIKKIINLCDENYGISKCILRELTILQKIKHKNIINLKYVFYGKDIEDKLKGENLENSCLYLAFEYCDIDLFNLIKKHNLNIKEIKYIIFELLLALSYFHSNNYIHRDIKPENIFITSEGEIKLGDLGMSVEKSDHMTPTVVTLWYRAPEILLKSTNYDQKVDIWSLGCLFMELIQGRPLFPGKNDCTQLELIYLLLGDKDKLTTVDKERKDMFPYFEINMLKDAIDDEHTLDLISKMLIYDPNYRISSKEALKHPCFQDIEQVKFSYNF

[16] = biological target: Protein kinase 7 (PK7), Plasmodium falciparum 3D7 (PF3D7_0213400) (UniProt Q7YTF7); experiment: inhibition of Plasmodium PK7 catalytic activity – biochemical, TCAMS antimalarial set, Kinase-Glo luminescence (AID 1159587; call rule not given here); conditions: recombinant PfPK7, Kinase-Glo ATP depletion luminescence
Chain of Protein kinase 7 (PK7), Plasmodium falciparum 3D7 (PF3D7_0213400) (Q7YTF7 1-343): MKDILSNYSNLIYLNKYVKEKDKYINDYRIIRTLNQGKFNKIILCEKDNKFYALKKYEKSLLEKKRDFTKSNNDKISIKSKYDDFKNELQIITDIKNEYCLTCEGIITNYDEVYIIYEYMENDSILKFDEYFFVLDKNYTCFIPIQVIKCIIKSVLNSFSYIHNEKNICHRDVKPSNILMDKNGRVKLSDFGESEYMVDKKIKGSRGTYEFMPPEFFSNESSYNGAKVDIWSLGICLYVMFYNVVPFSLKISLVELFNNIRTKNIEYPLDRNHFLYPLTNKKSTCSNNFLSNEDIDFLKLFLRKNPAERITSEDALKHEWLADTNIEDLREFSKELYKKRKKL

[17] = biological target: Calcium-dependent protein kinase 4 (Plasmodium falciparum (isolate 3D7)) (UniProt Q8IBS5); experiment: PfCDPK4 kinase inhibitors, biochemical, TCAMS library (AID 1159588; cut-off not given, nearly all actives have IC50 up to about 0.91 µM); conditions: recombinant PfCDPK4, Kinase-Glo ATP depletion luminescence
Chain of Calcium-dependent protein kinase 4 (Plasmodium falciparum (isolate 3D7)) (Q8IBS5 whole entry, looked up): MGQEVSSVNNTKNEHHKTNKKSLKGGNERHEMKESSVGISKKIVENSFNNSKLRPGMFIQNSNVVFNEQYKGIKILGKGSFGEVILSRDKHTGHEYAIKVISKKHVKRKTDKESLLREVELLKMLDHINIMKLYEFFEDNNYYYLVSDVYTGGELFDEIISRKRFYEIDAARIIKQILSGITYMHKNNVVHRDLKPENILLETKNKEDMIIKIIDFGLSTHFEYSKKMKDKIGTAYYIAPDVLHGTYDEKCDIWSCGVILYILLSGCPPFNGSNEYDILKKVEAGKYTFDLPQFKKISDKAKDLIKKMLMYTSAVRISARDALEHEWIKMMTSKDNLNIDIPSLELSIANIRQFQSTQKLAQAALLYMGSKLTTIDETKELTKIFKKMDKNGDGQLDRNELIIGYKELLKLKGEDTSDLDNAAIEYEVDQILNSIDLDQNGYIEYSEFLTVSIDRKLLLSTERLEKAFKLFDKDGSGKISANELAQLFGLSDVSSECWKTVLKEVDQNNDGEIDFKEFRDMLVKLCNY

[18] = modulation of C. elegans fzo-1 (AID 1259413; call rule not given here;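 note: fzo-1 mutant C. elegans worms in liquid wells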); conditions: C. elegans fzo-1 modulator screen, mean read-out; stronger effect = higher value
[19] = system: Aerobactin synthetase IucA (Klebsiella pneumoniae); experiment: inhibition of K. pneumoniae IucA enzyme – biochemical, Tocris library, absorbance (AID 1345561; call rule not given here;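 note: 100% = enzyme without compound and 0% = no enzyme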); conditions: purified IucA enzyme assay, absorbance (OD) read-out; stronger effect = lower value;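 tested at 8 µM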
[20] = biological target: Calcium-dependent protein kinase 1 (Plasmodium falciparum (isolate 3D7)) (UniProt P62344); experiment: PfCDPK1 kinase inhibitors, biochemical, TCAMS library (AID 1159585; cut-off not given, nearly all actives have IC50 up to about 0.98 µM;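 note: inhibitors leave more ATP so luminescence rises with inhibition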); conditions: recombinant PfCDPK1, Kinase-Glo ATP depletion luminescence
Chain of Calcium-dependent protein kinase 1 (Plasmodium falciparum (isolate 3D7)) (P62344 whole entry, looked up): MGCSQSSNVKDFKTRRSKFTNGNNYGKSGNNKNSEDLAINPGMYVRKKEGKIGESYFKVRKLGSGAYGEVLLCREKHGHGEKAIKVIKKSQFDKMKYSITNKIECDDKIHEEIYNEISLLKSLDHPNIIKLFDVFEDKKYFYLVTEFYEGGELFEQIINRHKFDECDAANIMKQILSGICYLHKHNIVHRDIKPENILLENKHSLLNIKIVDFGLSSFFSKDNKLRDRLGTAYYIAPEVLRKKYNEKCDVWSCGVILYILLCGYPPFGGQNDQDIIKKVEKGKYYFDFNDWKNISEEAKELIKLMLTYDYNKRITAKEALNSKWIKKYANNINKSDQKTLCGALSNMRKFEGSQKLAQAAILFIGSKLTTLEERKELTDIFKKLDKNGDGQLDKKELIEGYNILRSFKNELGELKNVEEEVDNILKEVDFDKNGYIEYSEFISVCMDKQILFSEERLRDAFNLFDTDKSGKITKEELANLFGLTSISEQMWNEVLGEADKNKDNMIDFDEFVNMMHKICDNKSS

[21] = measured here: epithelial PC-3E GFP cell survival
[22] = measured here: mesenchymal TEM4-18 mCherry cell survival

NC(=O)N/N=C/c1ccc([N+](=O)[O-])o1
0.55: normalised cell number [9, 21]
0.62: normalised cell number [9, 22]
active: viability decrease (inhibition) [6] 68.8%
inactive: insulin secretion stimulation [1] -0.4% | viability decrease [2] 45.2% | tube area decrease [3] -17% | GLP1 secretion stimulation [4] -2.5% | inhibition of viability [5] 45.3% | viability decrease (inhibition) [7] -6.7% | inhibition [8] 5.85% | red/green cell ratio (normalised) [9] 1.13 | outcome [10]

CC1=C(C(=O)O)N2C(=O)[C@@H](NC(=O)[C@H](N)C3=CCC=CC3)[C@H]2SC1
inactive: insulin secretion stimulation [1] 0.35% | viability decrease [2] 47.6% | tube area decrease [3] 0.9% | GLP1 secretion stimulation [4] 1.6% | inhibition of viability [5] 44% | viability decrease (inhibition) [6] 34.9% | viability decrease (inhibition) [7] 16.5% | inhibition [8] 12.9% | outcome [11]

Cc1cc(C(C)(C)C)cc(C)c1CC1=NCCN1
inactive: insulin secretion stimulation [1] 0.2% | viability decrease [2] -61.3% | tube area decrease [3] 5.9% | GLP1 secretion stimulation [4] 4.3% | inhibition of viability [5] 18.3% | viability decrease (inhibition) [6] 2.6% | viability decrease (inhibition) [7] 14.6% | inhibition [8] -1.59% | red/green cell ratio (normalised) [9] 1.16 | outcome [12]
1.07: normalised cell number [9, 21]
1.24: normalised cell number [9, 22]

C[C@H]1O[C@@H](n2cc(F)c(=O)[nH]c2=O)[C@H](O)[C@@H]1O
active: inhibition of viability [5] 59.6%
inactive: insulin secretion stimulation [1] -1.2% | viability decrease [2] 29.5% | tube area decrease [3] 22.2% | GLP1 secretion stimulation [4] -2.6% | viability decrease (inhibition) [6] 20.6% | viability decrease (inhibition) [7] 8.35% | inhibition [8] -6.33% | outcome [11]

NC[C@H](O)c1ccc(O)c(O)c1
inactive: insulin secretion stimulation [1] 0.1% | viability decrease [2] 31.8% | tube area decrease [3] -25.8% | GLP1 secretion stimulation [4] 3.6% | inhibition of viability [5] 2.5% | viability decrease (inhibition) [6] 38.8% | viability decrease (inhibition) [7] 8.6% | inhibition [8] 7.95% | outcome [13] | outcome [14]

NC(=O)c1ncn([C@@H]2O[C@H](CO)[C@@H](O)[C@H]2O)c1O
inactive: insulin secretion stimulation [1] -2.6% | viability decrease [2] -1.75% | tube area decrease [3] 3.8% | GLP1 secretion stimulation [4] 2.6% | inhibition of viability [5] -13.1% | viability decrease (inhibition) [6] 2.7% | viability decrease (inhibition) [7] 4.7% | inhibition [8] 1.32% | outcome [13] | outcome [10] | outcome [12]

COc1cc(/C=C/C(=O)CC(=O)/C=C/c2ccc(O)c(OC)c2)ccc1O
inactive: insulin secretion stimulation [1] 1.35% | viability decrease [2] 26.1% | tube area decrease [3] -1.2% | GLP1 secretion stimulation [4] -0.1% | inhibition of viability [5] 11.9% | viability decrease (inhibition) [6] -4.1% | viability decrease (inhibition) [7] -7.3% | inhibition [8] 8.75%
active: AC50 [14] 30.3 µM | AC50 [12] 16.6 µM

Cc1onc(-c2ccccc2)c1C(=O)N[C@@H]1C(=O)N2[C@@H]1SC(C)(C)[C@@H]2C(=O)O
inactive: insulin secretion stimulation [1] 6.3% | viability decrease [2] 0.4% | tube area decrease [3] -1.6% | GLP1 secretion stimulation [4] -3.6% | inhibition of viability [5] 5.3% | viability decrease (inhibition) [6] -4.9% | viability decrease (inhibition) [7] -3.8% | inhibition [8] 8.76% | outcome [10] | outcome [11] | outcome [14]

COc1cc2c(Nc3ccc(Br)cc3F)ncnc2cc1OCC1CCN(C)CC1
active: AC50 [13] 6.61 µM | AC50 [10] 3.72 µM | AC50 [11] 16.6 µM | AC50 [12] 18.6 µM
inactive: insulin secretion stimulation [1] 2.4% | viability decrease [2] -7.7% | tube area decrease [3] -0.5% | GLP1 secretion stimulation [4] 1.5% | inhibition of viability [5] -16% | viability decrease (inhibition) [6] -11.4% | viability decrease (inhibition) [7] -10.1% | outcome [15] | outcome [16] | outcome [17]

COC(=O)C1=C(C)NC(C)=C(C(=O)O[C@@H]2CCCN(Cc3ccccc3)C2)[C@@H]1c1cccc([N+](=O)[O-])c1
inactive: insulin secretion stimulation [1] 1.9% | GLP1 secretion stimulation [4] -0.5% | mean signal [18] 249
active: viability decrease [2] 110% | tube area decrease [3] 52.9% | inhibition of viability [5] 109% | viability decrease (inhibition) [6] 131% | viability decrease (inhibition) [7] 101%

COc1cc(C(=O)NC2CCCNC2)cc(OC)c1OC (configuration not stated)
inactive: insulin secretion stimulation [1] 1.6% | viability decrease [2] -5.2% | tube area decrease [3] 0.1% | GLP1 secretion stimulation [4] 3.3% | inhibition of viability [5] 0.8% | viability decrease (inhibition) [6] 37.5% | viability decrease (inhibition) [7] 15.8% | mean signal [18] 236

CC(C)NC[C@@H](O)COc1cccc2ccccc12
inactive: insulin secretion stimulation [1] 15.3% | viability decrease [2] 6.9% | tube area decrease [3] 5.1% | GLP1 secretion stimulation [4] 3.3% | inhibition of viability [5] 0.8% | viability decrease (inhibition) [7] 13.7% | inhibition [8] 5.64% | remaining activity [19] 109%
active: viability decrease (inhibition) [6] 54.8%

O=c1[nH]c(=O)n([C@H]2C[C@H](O)[C@@H](CO)O2)cc1F
active: viability decrease [2] 94.2% | tube area decrease [3] 87.8% | inhibition of viability [5] 102% | viability decrease (inhibition) [6] 93.2% | viability decrease (inhibition) [7] 69.5% | AC50 [10] 13.2 µM | AC50 [11] 1.48 µM
inactive: insulin secretion stimulation [1] -1.2% | GLP1 secretion stimulation [4] 2.8% | inhibition [8] -7.05%

CCCCCCCC/C=C\CCCCCCCC(=O)NCc1ccc(O)c(OC)c1
inactive: insulin secretion stimulation [1] 3.15% | viability decrease [2] 26.6% | tube area decrease [3] 17.4% | GLP1 secretion stimulation [4] 6.2% | viability decrease (inhibition) [6] 47.5% | outcome [20] | outcome [15] | outcome [16] | outcome [17] | remaining activity [19] 100%
active: inhibition of viability [5] 65.7% | viability decrease (inhibition) [7] 53.1%

CCCCC(=O)O[C@]1(C(=O)CO)[C@@H](C)C[C@H]2[C@@H]3CCC4=CC(=O)C=C[C@]4(C)[C@@]3(F)[C@@H](O)C[C@@]21C
inactive: insulin secretion stimulation [1] -4.4% | viability decrease [2] -106% | tube area decrease [3] 2.4% | GLP1 secretion stimulation [4] 8.1% | inhibition of viability [5] 12.9% | viability decrease (inhibition) [6] -0.4% | viability decrease (inhibition) [7] 11% | inhibition [8] -3.61% | outcome [13]

CCOc1ccc2nc3cc(N)ccc3c(N)c2c1
active: viability decrease [2] 81.2% | tube area decrease [3] 73.3% | inhibition of viability [5] 70.6% | viability decrease (inhibition) [6] 121%
0.65: normalised cell number [9, 22]
0.62: normalised cell number [9, 21]
inactive: insulin secretion stimulation [1] 3.5% | GLP1 secretion stimulation [4] 8.6% | viability decrease (inhibition) [7] 47.2% | outcome [20] | outcome [15] | outcome [16] | outcome [17] | red/green cell ratio (normalised) [9] 1.04

C=C[C@@]1(C)CC(=O)[C@]2(O)[C@@]3(C)[C@@H](O)CCC(C)(C)[C@@H]3[C@H](O)[C@H](OC(C)=O)[C@@]2(C)O1
inactive: insulin secretion stimulation [1] 3.6% | viability decrease [2] -20.2% | tube area decrease [3] -41% | GLP1 secretion stimulation [4] 5% | inhibition of viability [5] 17.1% | viability decrease (inhibition) [7] -16.6% | inhibition [8] 14.7% | remaining activity [19] 113%
active: viability decrease (inhibition) [6] 56.2%

C[N+]1(C)[C@@H]2CC(OC(=O)[C@H](CO)c3ccccc3)C[C@H]1[C@@H]1O[C@@H]12 (some centres not stated)
inactive: insulin secretion stimulation [1] 0.2% | viability decrease [2] -19.7% | tube area decrease [3] 5.6% | GLP1 secretion stimulation [4] -2.3% | inhibition of viability [5] 2% | viability decrease (inhibition) [6] -6.3% | viability decrease (inhibition) [7] -6.1% | inhibition [8] 0.481% | outcome [13] | outcome [10] | outcome [11] | outcome [14] | outcome [12]

COc1cc2c(cc1OC)-c1cc(=Nc3c(C)cc(C)cc3C)n(C)c(=O)n1CC2
inactive: insulin secretion stimulation [1] 1.3% | tube area decrease [3] -11.8% | GLP1 secretion stimulation [4] 12.7% | outcome [20] | outcome [15] | outcome [16] | outcome [17] | remaining activity [19] 110%
active: viability decrease [2] 91.5% | inhibition of viability [5] 71.2% | viability decrease (inhibition) [6] 120% | viability decrease (inhibition) [7] 66.5%

CC1(C)O[C@H]2CC(=O)OC[C@]23[C@H]2CC[C@@]4(C)[C@H](c5ccoc5)OC(=O)[C@H]5O[C@]54[C@]2(C)C(=O)C[C@@H]13
inactive: insulin secretion stimulation [1] 0.05% | viability decrease [2] 2.7% | tube area decrease [3] 16.3% | GLP1 secretion stimulation [4] 2% | inhibition of viability [5] -6.9% | viability decrease (inhibition) [6] -12.1% | viability decrease (inhibition) [7] -9.6% | inhibition [8] 5.47% | outcome [11] | outcome [14]
